# This is a sample that favours compounds with a hit; in the whole collection about 1.8% have one here.
# TrxR1 substrate: is turned over as a substrate by rat TrxR1; purified TrxR1 substrate turnover, NADPH consumption readout; Potency, µM (highest dose often 114 µM), for the others: top-dose activity change, negative = substrate turnover; actives 0.01% (n = 390,000); AID 588456; further: nearly all actives have a fitted effect of over 50% in size
#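 Rat TrxR1, dispensed at 90 nM, was prereduced with 400 uM NADPH (final) for 5 min at ~22 deg C, then incubated with compound 15 min before 400 uM selenite. A first-read NADPH fluorescence drop versus no-compound background flagged substrates.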
# VDR inh: inhibitors of human vitamin D receptor. VDR-SRC2-3 peptide fluorescence polarization, 2 h. P11473. Potency, µM, without a hit: max response, negative = inhibition, actives largely listed as inhibitors. actives 0.93% (n = 400,000)
# Target sequence (P11473 whole entry, looked up): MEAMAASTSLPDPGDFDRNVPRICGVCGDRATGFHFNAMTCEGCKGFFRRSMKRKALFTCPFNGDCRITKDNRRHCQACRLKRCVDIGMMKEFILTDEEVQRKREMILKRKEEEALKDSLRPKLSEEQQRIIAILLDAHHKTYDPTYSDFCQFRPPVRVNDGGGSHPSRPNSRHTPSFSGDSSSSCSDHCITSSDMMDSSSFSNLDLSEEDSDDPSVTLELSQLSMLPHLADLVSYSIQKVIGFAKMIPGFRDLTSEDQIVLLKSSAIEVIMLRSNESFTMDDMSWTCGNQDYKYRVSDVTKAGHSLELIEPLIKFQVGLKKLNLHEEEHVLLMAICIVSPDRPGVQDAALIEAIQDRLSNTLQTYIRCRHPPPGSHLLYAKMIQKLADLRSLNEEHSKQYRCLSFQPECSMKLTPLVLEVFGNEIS
#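 Fluorescence polarization assay of small-molecule disruption of VDR binding to coregulator peptide SRC2-3. Compounds and controls pin-transferred, then read after 2 h incubation at ambient room temperature.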
# GCN5L2 inh: GCN5L2 (KAT2A) acetyltransferase inhibition | GCN5L2 HAT assay, ThioGlo1 CoA-SH fluorescence | Q92830 | actives 0.21% (n = 390,000) | Potency, µM (series often up to 58.9 µM), inactives show top-dose activity change, negative = inhibition, hits mostly inhibitors | AID 504327
#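 Free CoA generated was detected with ThioGlo1 (50uM) fluorescence at Ex340nm/Em540nm, read immediately and after 20 min at room temperature. Enzyme, 20 nM in HEPES pH 7.5 buffer, saw compounds 15 min before adding 75uM H3(1-25) peptide and 70uM acetyl-CoA.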
# TrxR1 inh: rat TrxR1 inhibition. actives 1% (n = 390,000). recombinant rTrxR1, NADPH fluorescence consumption, selenite substrate. Potency, µM (top dose mostly 114 µM), without a hit: top-dose activity change, negative = inhibition, actives largely listed as inhibitors; further: nearly all actives have a fitted effect of over 65% in size
#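 Rat TrxR1 (90 nM in the dispensed reagent) was pre-reduced with 400 uM NADPH for 5 min at room temperature, then incubated with compound for 15 min. After 400 uM selenite was added, NADPH fluorescence (Ex 340/Em 450 nm) was followed for 8 min.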
# * hit, by the source's call; ? = inconclusive; / = not tested or not shown; ! = not active in a repeat; [ ] = dose if it differs, or a comment. The call rests on the fitted dose curve; in most records, active means well fitted curve in the direction sought with a large enough effect; inconclusive means small, poorly fitted or top-dose-only effect, or another doubt; inactive means no such curve, though single readings can be large; an effect the other way counts as inactive or inconclusive. On the % scale 0 is the no-effect control and ±100 the full control effect; potency means the concentration at half of the fitted maximal effect.
SMILES,TrxR1 substrate,VDR inh,GCN5L2 inh,TrxR1 inh
COc1ccc(-c2cc(OC(=O)c3ccc(Cl)cc3)c3c(C)oc(C)c3c(=O)c2)cc1,-7%,?,-8%,50µM*
COc1cc(NCCCC(C)N)c2ncccc2c1 (configuration not stated),-7%,45µM*!,-1%,-25%
CCOC(=O)N1CCc2c(sc3c2c(=O)n(Cc2ccccc2)c(=O)n3CC(=O)Nc2ccc(C)cc2C)C1,-1%,-12%,-9%,11%
CCc1ccc(Nc2nc3ccccc3c3nnc(C)n23)cc1,-4%,9%,-6%,12%
Cc1ccc(CN(C)C(=O)C2CCC(=O)N(CC3CCCCC3)C2)o1 (configuration not stated),6%,-15%,3%,40µM*
CC(=O)Nc1ccc(C2CC(c3ccc(Cl)cc3)=NN2c2ccccc2)cc1 (configuration not stated),230%,6%,32µM*,-14%
CC(=O)/C(=C/c1ccccc1)C(=O)Nc1ccccc1C,-1%,22µM*,-6%,25µM*
CCCCN(C(=O)c1ccc(-c2ccc(Cl)cc2)o1)c1c(N)n(CCCC)c(=O)[nH]c1=O,21%,71µM*,-1%,?
Cc1ccc(N(NC(=O)C(O)(c2ccccc2)c2ccccc2)C(=O)CCl)cc1,0%,?,-5%,7.1µM*
Cc1cccc(NC(=O)c2cc(-c3ccc(C)s3)nc3ccccc23)n1,46%[57.1 µM],-18%,-27%,-6%[11.4 µM]
Cc1ccc(C)c(OCC(=O)Nc2ccccc2C(=O)NC2CC2)c1,2%,89µM*,-4%,14%
Cc1ccc(-c2cc(C(=O)O)c3ccccc3n2)s1,827%,21%,?,79µM*
Cc1ccccc1NC(=O)Cc1nc(COC(=O)c2ccc(S(C)(=O)=O)c([N+](=O)[O-])c2)cs1,-3%,-18%,2%,3.2µM*
O=C(CSC1=NCCS1)N1CCN(c2ccc(Cl)cc2)CC1,10%[57.1 µM],?,8%,37%[57.1 µM]
O=C(NCc1ccco1)c1ccccc1NS(=O)(=O)c1ccc(Cl)s1,1%,-26%,3%,45µM*
COc1ccc(S(=O)(=O)Cc2ccc(C(=O)O)o2)cc1,6%,20%,-3%,-13%
O=C(/C=C/c1ccccc1)c1ccc(O)cc1O,/,25µM*,-15%,/
CS(=O)(=O)c1ccc(C(=O)OCC(=O)Nc2cccnc2Cl)cc1[N+](=O)[O-],3%,-8%,-3%,2.5µM*
O=C1NC(C(=O)O)=CC(c2ccc([N+](=O)[O-])cc2)N1 (configuration not stated),-7%,-26%,-21%,-6%
Oc1c(C(Nc2ccccn2)c2ccccc2)ccc2cccnc12 (configuration not stated),-4%,/,/,50µM*
CN(C)c1cc(Nc2ccc(O)cc2)c([N+](=O)[O-])c2nonc12,-5%,-16%,1%,-6%
Nc1ccccc1SSc1ccccc1N,-6%[57.1 µM],10µM*,?,122%[57.1 µM]
CSc1ccc(CCNC(=O)Cn2ccc3cc(S(=O)(=O)N4CCCCCC4)ccc32)cc1,2%,8%,-12%,17%
COc1ccc(NC(=S)NC(NC(=O)CCl)C(Cl)(Cl)Cl)c([N+](=O)[O-])c1 (configuration not stated),1%,89µM*,-18%,10µM*
NS(=O)(=O)c1cccc(NC(=O)CCC(=O)c2cccs2)c1,3%,172%,-17%,19%
SMILES,TrxR1 substrate,VDR inh,GCN5L2 inh,TrxR1 inh
O=C1NC(=O)/C(=C/c2ccco2)N1,-20%,-19%,-8%,-23%
CC(C)CC(=O)/C=C/n1c(=S)oc2ccccc21,-12%,?,2%,6.3µM*
O=C(Cc1ccc(OCCCCc2ccccc2)cc1)NO,-1%,/,/,12%
C/C(=N/NS(=O)(=O)c1cccc([N+](=O)[O-])c1)c1ccncc1,-6%,28µM*,-5%,-9%
CN[C@@H]1[C@H](O[C@@H]2O[C@H](CO)[C@@H](N)[C@H](O)[C@@H]2O)O[C@H]2C[C@@H](N)[C@@H](O[C@H]3[C@@H](O)[C@H](O)[C@H](N)C[C@@H]3N)O[C@H]2[C@H]1O,/,-17%,9%[21.4 µM],/
COc1cc(O)cc(/C=C/c2ccccc2)c1,6%,8%,-7%,18%
O=C(NC1CCCCC1)C(c1cccnc1)N(C(=O)CCl)c1cccc(Cl)c1 (configuration not stated),-2%,-8%,3%,6.3µM*
COC(=O)c1ccc([C@H]2Nc3ccc(S(=O)(=O)Nc4ccc(C)cc4)cc3[C@H]3C=CC[C@H]32)cc1,3%,-17%,-9%,50µM*
COC(=O)C1CCN(c2cc(=O)n(-c3ccc(OC)cc3)c(=O)[nH]2)CC1,6%[57.1 µM],-27%,-4%,28µM*
